An excerpt weighted towards active compounds, which were near 12% of everything screened.
Sfp inh = qHTS Assay for Inhibitors of Bacillus subtilis Sfp phosphopantetheinyl transferase (PPTase) | 310,000 tested, 3.5% active | 4'-phosphopantetheinyl transferase ffp (Bacillus subtilis), Q9F4F7 | Potency, µM, for inactives: largest response in the series, negative = inhibition, usual class: inhibitors | Biochemical Sfp PPTase activity, qHTS;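 note: the enzyme is Sfp with the accession as filed and its product quenches rhodamine fluorescence; 0% = enzyme reaction without inhibitor and -100% = no enzyme wells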
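Compounds were incubated with enzyme (final 15 nM) for 15 min at room temperature before substrate addition started the reaction. Fluorescence at 525 nm excitation, 598 nm emission was recorded immediately and after 30 minutes.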
JMJD2A Tudor inh = qHTS Assay for Inhibitors of JMJD2A-Tudor Domain. Lysine-specific demethylase 4A (Homo sapiens), O75164. AlphaScreen JMJD2A-Tudor / H3K4me3 peptide binding. Potency, µM (doses to about 114 µM), for inactives: top-dose activity change, negative = inhibition, usual class: inhibitors. 390,000 tested, 4.4% active. AID 504339, 2011; note: % is set by controls: 0 for no effect and ±100 for the full control effect; nearly all actives have a fitted effect of over 50% in size
Target sequence (O75164 whole entry, looked up, the tested form may be a part): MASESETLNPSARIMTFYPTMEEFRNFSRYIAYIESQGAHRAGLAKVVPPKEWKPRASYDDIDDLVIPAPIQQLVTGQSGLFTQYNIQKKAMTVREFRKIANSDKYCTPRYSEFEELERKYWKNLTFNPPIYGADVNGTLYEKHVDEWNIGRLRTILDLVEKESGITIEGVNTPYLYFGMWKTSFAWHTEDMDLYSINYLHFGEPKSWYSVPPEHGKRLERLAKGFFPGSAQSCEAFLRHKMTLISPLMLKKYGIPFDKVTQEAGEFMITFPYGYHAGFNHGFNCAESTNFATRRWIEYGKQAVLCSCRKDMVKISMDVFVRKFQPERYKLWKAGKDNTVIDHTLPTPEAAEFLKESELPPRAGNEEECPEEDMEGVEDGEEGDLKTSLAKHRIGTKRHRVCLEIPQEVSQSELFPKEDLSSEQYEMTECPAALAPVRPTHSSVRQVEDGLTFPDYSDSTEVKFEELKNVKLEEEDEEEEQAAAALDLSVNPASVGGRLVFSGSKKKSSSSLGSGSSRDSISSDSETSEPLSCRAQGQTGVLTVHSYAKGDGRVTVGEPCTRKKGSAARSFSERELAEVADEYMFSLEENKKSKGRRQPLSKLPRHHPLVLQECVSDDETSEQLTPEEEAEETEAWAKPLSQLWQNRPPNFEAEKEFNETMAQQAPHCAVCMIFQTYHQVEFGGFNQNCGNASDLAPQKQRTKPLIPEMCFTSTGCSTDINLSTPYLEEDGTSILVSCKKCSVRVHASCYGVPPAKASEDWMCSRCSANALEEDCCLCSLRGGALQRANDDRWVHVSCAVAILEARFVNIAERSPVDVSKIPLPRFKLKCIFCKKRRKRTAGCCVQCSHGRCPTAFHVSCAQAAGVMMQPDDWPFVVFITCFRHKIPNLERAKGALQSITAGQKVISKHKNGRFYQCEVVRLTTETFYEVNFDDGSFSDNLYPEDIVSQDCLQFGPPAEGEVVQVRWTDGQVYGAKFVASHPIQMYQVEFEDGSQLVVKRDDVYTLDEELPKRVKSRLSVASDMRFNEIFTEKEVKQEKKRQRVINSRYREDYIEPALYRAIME
BAZ2B block = qHTS Assay for Inhibitors of BAZ2B | Bromodomain adjacent to zinc finger domain protein 2B (Homo sapiens), Q9UIF8 | AlphaScreen BAZ2B-H3K14Ac peptide displacement | Potency, µM (highest dose often 114 µM), without a hit: at the top dose activity change, negative = inhibition, usual class: inhibitors | 360,000 tested, 4.4% active; note: % is set by controls: 0 for no effect and ±100 for the full control effect; nearly all actives have a fitted effect of over 60% in size
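Multi-concentration screen (max 110 uM) measuring displacement of acetylated histone H3 peptide from BAZ2B by AlphaScreen, using 50 nM protein, 50 nM peptide and 10 ug/mL streptavidin donor plus Ni-chelate acceptor beads.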
HP1b chromo inh = HTS for Inhibitors of HP1-beta Chromodomain Interactions with Methylated Histone Tails; 390,000 tested, 0.56% active; Chromobox protein homolog 1 (Homo sapiens), P83916; AlphaScreen HP1-beta / biotin-H3K9me3 peptide binding; Potency, µM (series often up to 114 µM), inactives show top-dose activity change, negative = inhibition, most hits filed as inhibitors; note: nearly all actives have a fitted effect of over 70% in size
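AlphaScreen: HP1-beta (50 nM) preformed 30 min with biotin-H3(1-18)K9me3 peptide (50 nM) in PBS pH 7.4, 0.01% Tween-20. Compound added for 30 min at RT, then streptavidin donor/nickel chelate acceptor beads (10 ug/mL) for 30 min.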
G9a inh = qHTS Assay for Inhibitors of Histone Lysine Methyltransferase G9a; G9a H3K9 monomethylation, AlphaScreen, 2 h; Potency, µM (series often up to 102 µM), without a hit: at the top dose activity, negative = inhibition, hits mostly inhibitors; 350,000 tested, 8.8% active; AID 504332, 2011; note: % is set by controls: 0 for no effect and ±100 for the full control effect; nearly all actives have a fitted effect of over 75% in size
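G9a (20 nM) preincubated 15 min RT with compounds, then 500 nM biotinylated H3K9 peptide and 20 uM SAM added; 2 h RT reaction. Monomethyl-H3K9 product detected by AlphaScreen with anti-H3K9me1 antibody, streptavidin donor and anti-rabbit IgG acceptor beads.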
L3MBTL1 block = qHTS Assay for the Inhibitors of L3MBTL1 | 230,000 tested, 0.66% active | Lethal(3)malignant brain tumor-like protein 1 (Homo sapiens), Q9Y468 | Potency, µM (highest dose often 57.1 µM), without a hit: at the top dose activity, negative = inhibition, hits mostly inhibitors | AlphaScreen L3MBTL1–H3K9me1 peptide binding; note: % is set by controls: 0 for no effect and ±100 for the full control effect; nearly all actives have a fitted effect of over 60% in size
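Displacement of a biotinylated histone H3(1-15) peptide monomethylated at Lys9 (75 nM) from L3MBTL1 (50 nM) was measured by AlphaScreen after a 30 min room-temperature compound incubation; cefsulodin titration served as intraplate control.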
Active calls of the source: *; ? = inconclusive; / = no result given; [ ] = remark or other dose. Calls come from the whole dose curve; as a rule, active = well fitted curve in the direction sought with a large enough effect; inconclusive = small, poorly fitted or top-dose-only effect, or another doubt; inactive = no such curve, though single readings can be large; an effect the other way counts as inactive or inconclusive. Potency is the fitted concentration of half-maximal effect.

SMILES | Sfp inh | JMJD2A Tudor inh | BAZ2B block | HP1b chromo inh | G9a inh | L3MBTL1 block
O=C(NCCCc1nc2ccccc2n1Cc1ccc(F)cc1)C1CCCCC1 | / | -17.8% | -2.9% | 8.4% | 4.6%[59 µM] | /
N#Cc1nc(Nc2cc(F)cc(F)c2)c2ncn(CCCN3CCCC3)c2n1 | / | -20.6% | / | / | / | /
COc1ccc(-c2nnc(SCC(=O)Nc3cc(C)on3)n2N)cc1OC | 7.1% | -17.1% | -4.8% | 36.6% | 50.1µM* | -0.8%
Cc1cc(OC(=O)c2ccc(S(=O)(=O)N3CCOCC3)cc2)c([N+](=O)[O-])c(=O)[nH]1 | 16.7% | -16.0% | ? | 35.6% | 56.2µM* | -7.4%
CC(C)CC(=O)NCc1ccc2[nH]c3c(c2c1)CCCC3 | 5.7% | -31.8% | / | 4.4% | 39.8µM* | /
Cc1cccc2sc(N(CCCN(C)C)C(=O)c3ccc(Cl)s3)nc12 | ? | ? | -21.0% | 24.7% | -17.0%[59 µM] | /
CC(C)OCCCn1c(=O)c2ccccc2n2c(-c3ccccc3)nnc12 | / | 50.1µM* | 50.1µM* | 5.1% | ? | /
O=C1C(Cl)=C(Nc2ccc(O)cc2)C(=O)c2ccccc21 | -22.1% | ? | ? | ? | 11.2µM* | -1.9%
CC(NC(=O)/C(C#N)=C/c1cccs1)c1ccccc1 (stereo not drawn) | 0.8% | 1.0% | -15.8% | 27.0% | -1.0% | 2.1%
COc1ccccc1N1C(=O)CSC1=NC(=O)c1ccccc1 | -13.0% | -1.7% | -4.4% | 35.9% | / | 0.1%
CC(C)OC(=O)c1cccnc1SCc1cc(=O)n2ccccc2n1 | 0.9% | -7.7% | -7.9% | 53.8% | 50.1µM* | 1.7%
Cc1cc(-c2n[nH]c(=S)n2/N=C/c2cc([N+](=O)[O-])ccc2Cl)n[nH]1 | -26.0% | 7.94µM* | ? | ? | 1.78µM* | -4.4%
CCc1sc(NC(=O)COC)nc1-c1ccccc1 | -6.5% | -10.1% | 3.4% | -21.6% | 35.5µM* | -1.5%
Cc1cc(OC(=O)c2ccc3ccccc3c2)c([N+](=O)[O-])c(=O)[nH]1 | 11.0% | -28.7% | -22.4% | 30.0% | 44.7µM* | 7.3%
Fc1ccc(Nc2nc(N/N=C/c3ccco3)nc(N3CCCCC3)n2)cc1 | 0.1% | ? | ? | -8.5% | 39.8µM* | -28.6%
CCOc1ccc(-c2n[nH]c(C(=O)NN)c2C)cc1 | 5.4% | -22.0% | 1.0% | 11.7% | 8.2%[59 µM] | -4.1%
CCc1ccc(CN(C)C(=O)CCc2nnc(Cc3cccc(C)c3)o2)nc1 | 11.9% | 0.7% | -15.4% | 51.9% | 6.3% | 6.5%
Cc1cc(C)c2sc(N(CCCN(C)C)C(=O)c3ccc(Br)s3)nc2c1 | -16.3% | ? | 50.1µM* | -3.5% | ? | -22.9%
Cc1cccc(NC(=O)c2ccc(F)c(S(=O)(=O)NCc3ccc4c(c3)OCO4)c2)c1 | / | -20.8% | -2.2% | 11.6% | 4.5%[59 µM] | /
CCOC(=O)C1CCCN(Cc2ccc(OCc3ccccc3)c(OC)c2)C1 (stereo not drawn) | ? | ? | 50.1µM* | 1.0% | -5.8%[0.501 µM] | -2.6%[2.29 µM]
CC1=C(C(=O)N2CCCCC2)C(c2cccc(Cl)c2)n2c(nc3ccccc32)N1 (stereo not drawn) | / | -13.7% | 1.7% | 10.1% | -37.0%[59 µM] | /
COC(=O)c1cn(C)c2ccc(S(=O)(=O)N3CCCC3)cc2c1=O | -23.8% | -16.4% | ? | 6.0% | 50.1µM* | -4.5%
c1ccc(OCCOCCN2CCc3ccccc3C2)cc1 | 15.8% | -23.0% | -1.7% | 35.5% | -44.6%[59 µM] | 11.1%
O=C(CCCN1C(=O)c2cccnc2C1=O)Nc1ccc(F)cc1Cl | 1.2% | -11.9% | -14.3% | 21.2% | 18.5% | /
Cc1cc(C)c(C(=O)N2CCCC(Nc3ccc(F)cc3)C2)o1 (stereo not drawn) | 2.0% | -26.4% | ? | 4.4% | 79.4µM* | /
Nc1nonc1N/N=C\c1ccccc1 | 7.7% | -7.2% | -12.0% | 0.9% | -1.6% | 0.6%

Screening data deposited in PubChem by National Center for Advancing Translational Sciences (NCATS).
